Laboratory results as given in PubChem BioAssay (Tox21).
Several values for one entry are separate records, joined by “and”; a condition that tells them apart may be missing. Identical values can stand only once. Records with an inconclusive call do not appear. Activity calls are given as the source filed them. Unless noted, calls come from the whole dose curve; as a rule, active = well fitted curve in the direction sought with a large enough effect in the repeat runs; inconclusive = weak or mixed curves; inactive = no such curve, though single readings can be large; an effect the other way counts as inactive or inconclusive.

Experiments:
[1] = A CellTox Green Cytotoxicity Assay to monitor cytotoxicity in HepG2 cells - 0 hour (AID 1224882); note: nearly all actives have a fitted effect of over 35% in size; note: potency is the fitted concentration of half-maximal effect
Method in brief: (§1)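 First, HepG2 cells (600/well) mixed with reagent were plated; second, after 5 h at 37 C they received compounds via pintool; third, fluorescence was measured at 0 h through 40 h at 8 h intervals.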

[2] = A CellTox Green Cytotoxicity Assay to monitor cytotoxicity in HepG2 cells - 32 hour (AID 1224883); note: nearly all actives have a fitted effect of over 50% in size; note: potency is the fitted concentration of half-maximal effect
Method in brief: as §1

[3] = A CellTox Green Cytotoxicity Assay to monitor cytotoxicity in HEK293 cells - 8 hour (AID 1224884); note: nearly all actives have a fitted effect of over 35% in size; note: potency is the fitted concentration of half-maximal effect
Method in brief: (§2)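 Dead-cell fluorescence measured kinetically: asymmetric cyanine dye, HEK293, 600 cells/well, 5 h settle, 23 nL cpd/DMSO, 37 C, reads 0–40 h every 8 h.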

[4] = qHTS RealTime-Glo MT Cell Viability Assay in HEK293 cells - 24 hour (AID 1224886); note: nearly all actives have a fitted effect of over 50% in size; note: potency is the fitted concentration of half-maximal effect
Method in brief: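 Tox21 10K qHTS, HEK293, 600 cells/well, RealTime-Glo reagent co-dispensed with cells; 5 h preincubation, compound by pintool, 37 C, luminescence at 0–40 h.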

[5] = qHTS RealTime-Glo MT Cell Viability Assay in HEK293 cells - 8 hour (AID 1224887); note: top concentration of the series differs between compounds; nearly all actives have a fitted effect of over 50% in size
Method in brief: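 600 HEK293 cells per well, dispensed already mixed with RealTime-Glo MT reagents. Compound dosing came 5 h later. The same wells were read for luminescence at 0, 8, 16, 24, 32 and 40 h of exposure at 37 C.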

[6] = A CellTox Green Cytotoxicity Assay to monitor cytotoxicity in HEK293 cells - 16 hour (AID 1224888); note: nearly all actives have a fitted effect of over 35% in size; note: potency is the fitted concentration of half-maximal effect
Method in brief: as §2

[7] = qHTS RealTime-Glo MT Cell Viability Assay in HepG2 cells - 0 hour (AID 1224889); note: nearly all actives have a fitted effect of over 50% in size
Method in brief: (§3)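 Cells + NanoLuc/prosubstrate dispensed (600 cells/well) → 5 h at 37 C/5% CO2 → compounds in DMSO transferred → 40 h incubation at 37 C, luminescence read at 0, 8, 16, 24, 32, 40 h.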

[8] = A CellTox Green Cytotoxicity Assay to monitor cytotoxicity in HepG2 cells - 8 hour (AID 1224890); note: nearly all actives have a fitted effect of over 45% in size; note: potency is the fitted concentration of half-maximal effect
Method in brief: as §1

[9] = qHTS assay to identify small molecule antagonists of the androgen receptor (AR) signaling pathway using the MDA cell line in the presence of 0.5 nM R1881 - cell viability counter screen (AID 1259242); note: nearly all actives have a fitted effect of over 45% in size; note: potency is the fitted concentration of half-maximal effect
Method in brief: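 qHTS format. MDA-kb2 (MMTV-luc, AR/GR responsive) + cpd + 0.5 nM R1881 final, 16 hr 37C/0% CO2 → CellTiter-Fluor 30 min → fluorescence intensity.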

[10] = molecular target: Estrogen receptor (Homo sapiens) (UniProt P03372); assay: qHTS assay to identify small molecule antagonists of the estrogen receptor alpha (ER-alpha) signaling pathway using the BG1 cell line in the presence of 0.1 nM 17-beta-estradiol (AID 1259244); note: nearly all actives have a fitted effect of over 50% in size; note: potency is the fitted concentration of half-maximal effect
Sequence of Estrogen receptor (Homo sapiens) (P03372 whole entry, looked up): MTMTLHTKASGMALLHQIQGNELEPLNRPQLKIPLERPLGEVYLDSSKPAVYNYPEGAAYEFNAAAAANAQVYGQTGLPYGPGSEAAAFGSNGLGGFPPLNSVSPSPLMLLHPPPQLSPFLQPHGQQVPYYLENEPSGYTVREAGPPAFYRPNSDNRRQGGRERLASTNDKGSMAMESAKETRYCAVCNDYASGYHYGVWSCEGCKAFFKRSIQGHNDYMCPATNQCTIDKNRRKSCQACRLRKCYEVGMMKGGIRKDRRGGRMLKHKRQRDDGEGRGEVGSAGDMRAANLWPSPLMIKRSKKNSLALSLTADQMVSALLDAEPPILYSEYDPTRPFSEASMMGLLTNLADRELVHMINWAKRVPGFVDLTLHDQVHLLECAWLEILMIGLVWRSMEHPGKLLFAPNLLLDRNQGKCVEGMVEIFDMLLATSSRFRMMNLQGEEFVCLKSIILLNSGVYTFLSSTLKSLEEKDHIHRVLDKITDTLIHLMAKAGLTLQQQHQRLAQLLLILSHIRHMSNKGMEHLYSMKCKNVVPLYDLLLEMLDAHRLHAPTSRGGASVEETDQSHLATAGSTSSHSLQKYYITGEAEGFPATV
Method in brief: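 Reporter is a stably transfected luciferase under four estrogen responsive elements in VM7Luc4E2 cells expressing native full-length ER-alpha; inhibition of 0.1 nM (final) 17beta-estradiol-driven signal over 22 h is read by luminescence.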

[11] = qHTS assay to identify small molecule HDAC inhibitors (AID 1259364); note: potency is the fitted concentration of half-maximal effect;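 note: wild-type HCT-116 cells with endogenous class I/II HDAC activity; nearly all actives have a fitted effect of over 45% in size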
Method in brief: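 Quantitative high-throughput format: overnight-seeded HCT-116 cells got compounds for 2 hr at 37C; HDAC-Glo I/II reagent added, 30 min RT, luminescence measured.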

[12] = qHTS assay to identify small molecule antagonists of the sonic hedgehog signaling (Shh) pathway - cell viability counter screen (AID 1259367); note: nearly all actives have a fitted effect of over 55% in size; note: potency is the fitted concentration of half-maximal effect
Method in brief: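 Cytotoxicity was assessed in parallel with Shh reporter activity by measuring live-cell protease fluorescence (CellTiter-Fluor) in NIH/3T3 cells stably carrying Gli1-Luc, treated with compound under conditioned medium stimulation for 23 hr plus 1 hr reagent incubation.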

[13] = qHTS assay to identify small molecule agonists of the sonic hedgehog signaling (Shh) pathway (AID 1259368; calls by dose curve;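 note: NIH/3T3-derived 3T3Gli1-Luc cells carrying a stable Gli1-driven firefly luciferase reporter; series mostly up to about 92 µM; nearly all actives have a fitted effect of over 15% in size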)
Method in brief: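 Quantitative high-throughput format using a Gli1-driven firefly luciferase reporter line derived from NIH/3T3 cells. After a 24 hr compound treatment at 37 C and 5% CO2, luminescence reported Gli1 response element activity.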

[14] = qHTS assay to identify small molecule antagonists of the sonic hedgehog signaling (Shh) pathway (AID 1259369; calls by dose curve; note: nearly all actives have a fitted effect of over 45% in size; note: potency is the fitted concentration of half-maximal effect)
Method in brief: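 Stable Gli1-Luc reporter NIH/3T3 clone; quantitative HTS in stimulated mode with conditioned medium. Luminescence measured after 24hr compound treatment at 37 C.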

[15] = qHTS assay to identify small molecule HDAC inhibitors - cell viability counter screen (AID 1259365); note: nearly all actives have a fitted effect of over 50% in size; note: potency is the fitted concentration of half-maximal effect
Method in brief: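 Luminescence from CellTiter-Glo, developed 30min at room temperature, reports viability of wild-type HCT-116 cells treated 2hr with compounds at 37 C and 5% CO2 after overnight plating.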

[16] = qHTS assay to identify small molecule agonists of the sonic hedgehog signaling (Shh) pathway - cell viability counter screen (AID 1259366); note: nearly all actives have a fitted effect of over 50% in size; note: potency is the fitted concentration of half-maximal effect
Method in brief: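 Cytotoxicity counter screen run in the same wells as the Shh reporter assay. NIH/3T3 cells carrying a Gli1 response element–driven luciferase were treated with DMSO-dissolved compounds for 24hr, and live-cell protease activity was measured with CellTiter-Fluor.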

[17] = qHTS assay to identify small molecule antagonists of the estrogen receptor alpha (ER-alpha) signaling pathway using the BG1 cell line in the presence of 0.1 nM 17-beta-estradiol - cell viability counter screen (AID 1259241); note: nearly all actives have a fitted effect of over 40% in size; note: potency is the fitted concentration of half-maximal effect
Method in brief: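 VM7Luc4E2, 4,000 cells/well, phenol red-free medium + 10% charcoal-stripped FBS; 24 hr plating; cpd + 0.1 nM E2 final, 22 hr 37C/5% CO2; CellTiter-Fluor 30 min, fluorescence.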

[18] = qHTS assay to identify small molecule phospholipidosis (PLD) inducers (AID 1259344; active = well fitted curve in the direction sought with a large enough effect; an effect the other way counts as inactive or inconclusive)
Method in brief: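 Cells (HepG2, 900 per well) attach for 4 h, receive LipidTOX Red and compound together, incubate 24 h at 37 C, are fixed 30 min with paraformaldehyde/Hoechst, then imaged at one site per well.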

[19] = molecular target: Androgen receptor (Homo sapiens) (UniProt P10275); assay: qHTS assay to identify small molecule antagonists of the androgen receptor (AR) signaling pathway using the MDA cell line in the presence of 0.5 nM R1881 (AID 1259243); note: nearly all actives have a fitted effect of over 50% in size
Sequence of Androgen receptor (Homo sapiens) (P10275 whole entry, looked up): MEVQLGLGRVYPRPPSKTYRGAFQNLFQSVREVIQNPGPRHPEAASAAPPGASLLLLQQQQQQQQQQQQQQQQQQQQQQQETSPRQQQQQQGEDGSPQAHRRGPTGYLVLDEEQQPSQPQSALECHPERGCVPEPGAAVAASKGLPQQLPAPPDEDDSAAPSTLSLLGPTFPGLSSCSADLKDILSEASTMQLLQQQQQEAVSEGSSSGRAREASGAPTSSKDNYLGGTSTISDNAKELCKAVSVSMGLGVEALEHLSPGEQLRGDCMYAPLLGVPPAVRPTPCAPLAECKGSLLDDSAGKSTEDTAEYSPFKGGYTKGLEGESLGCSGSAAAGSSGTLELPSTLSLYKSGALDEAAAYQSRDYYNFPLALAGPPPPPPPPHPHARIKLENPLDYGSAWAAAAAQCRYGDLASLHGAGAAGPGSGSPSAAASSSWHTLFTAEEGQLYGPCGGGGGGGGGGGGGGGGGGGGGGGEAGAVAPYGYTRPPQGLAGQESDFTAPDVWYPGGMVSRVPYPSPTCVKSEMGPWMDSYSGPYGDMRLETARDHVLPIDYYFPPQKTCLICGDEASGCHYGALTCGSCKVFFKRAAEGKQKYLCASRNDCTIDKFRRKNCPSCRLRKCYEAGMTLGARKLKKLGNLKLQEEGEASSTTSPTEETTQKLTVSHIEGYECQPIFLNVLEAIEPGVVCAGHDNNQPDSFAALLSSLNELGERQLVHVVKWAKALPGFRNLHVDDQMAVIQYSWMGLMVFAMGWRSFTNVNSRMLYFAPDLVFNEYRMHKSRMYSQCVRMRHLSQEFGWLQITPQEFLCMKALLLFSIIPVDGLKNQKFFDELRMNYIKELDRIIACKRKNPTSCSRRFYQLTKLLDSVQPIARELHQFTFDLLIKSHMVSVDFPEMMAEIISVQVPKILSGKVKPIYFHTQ
Method in brief: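 Antagonist mode quantitative HTS in MDA-kb2 MMTV-luciferase cells, agonist R1881 at 0.5 nM final, 16 hr exposure at 37C and 0% CO2, luminescent detection.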

[20] = qHTS RealTime-Glo MT Cell Viability Assay in HepG2 cells - 16 hour (AID 1224885); note: nearly all actives have a fitted effect of over 50% in size
Method in brief: as §3

Measured: Potency

Nc1cccc(S(=O)(=O)c2cccc(N)c2)c1
inactive: [1] | [2] | [3] | [4] | [5] | [6] | [7] | [8] | [9] | [10] | [11] | [12] | [13] | [14]

CN(C)c1ccc(CCO)cc1
inactive: [1] | [2] | [3] | [5] | [6] | [7] | [9] | [10] | [11] | [15] | [16] | [13] | [14]

Nc1ncn([C@H]2C[C@H](O)[C@@H](CO)O2)c(=O)n1
inactive: [1] | [2] | [3] | [4] | [5] | [6] | [7] | [8] | [17] | [9] | [18] | [11] | [16] | [12] | [13] | [14]

O=C(c1ccc(F)cc1)C1CCN(CCn2c(=S)[nH]c3ccccc3c2=O)CC1
active: [4] 7.56 µM
inactive: [1] | [2] | [3] | [6] | [7] | [8] | [17] | [9] | [19] | [11] | [15] | [16] | [12] | [13] | [14]

NCC(=O)CCC(=O)O
inactive: [1] | [2] | [20] | [4] | [5] | [6] | [7] | [8] | [17] | [9] | [10] | [18] | [11] | [12] | [13] | [14]

CCCn1cnc2c1c(=O)n(CCCCC(C)=O)c(=O)n2C
inactive: [1] | [2] | [3] | [4] | [5] | [6] | [7] | [8] | [17] | [9] | [19] | [10] | [18] | [11] | [15] | [16] | [13]

C#CCN(C)CCCOc1ccc(Cl)cc1Cl
active: [2] 19 µM
inactive: [1] | [3] | [4] | [6] | [7] | [17] | [9] | [10] | [18] | [11] | [15] | [16] | [12] | [13] | [14]

CCOc1ccc(O)cc1
active: [14] 15.4 µM
inactive: [1] | [2] | [3] | [20] | [7] | [8] | [9] | [10] | [11] | [15] | [16] | [12] | [13]

COC(C)(C)CCO
inactive: [1] | [2] | [3] | [6] | [7] | [17] | [9] | [11] | [15] | [16] | [12] | [13] | [14]

CCOc1ccc(N=Nc2ccc(/C=C/c3ccc(N=Nc4ccc(OCC)cc4)cc3S(=O)(=O)O)c(S(=O)(=O)O)c2)cc1
inactive: [1] | [2] | [3] | [4] | [5] | [7] | [11] | [15] | [13]
active: [12] 21.4 µM

CN(C)c1ccc(C(c2ccccc2)c2ccc(N(C)C)cc2)cc1
active: [14] 3.06 µM
inactive: [1] | [2] | [3] | [5] | [6] | [7] | [8] | [17] | [9] | [11] | [15] | [16] | [12] | [13]

C=CC(=O)OCCOCCOCCOCCOC(=O)C=C
active: [2] 39.1 µM and 13.7 µM | [10] 54.8 µM | [16] 27.4 µM and 21.5 µM | [14] 3.08 µM and 6.06 µM
inactive: [1] | [3] | [6] | [7] | [8] | [11] | [13]

CN(C)CCN(Cc1ccsc1)c1ccccn1
inactive: [1] | [2] | [3] | [5] | [6] | [7] | [8] | [17] | [9] | [19] | [10] | [11] | [15] | [16] | [12] | [13] | [14]

CC(C)Nc1ccc(NC(C)C)c2c1C(=O)c1ccccc1C2=O
active: [2] 9.06 µM | [11] 12.7 µM | [15] 12.7 µM
inactive: [1] | [3] | [4] | [6] | [7] | [8] | [17] | [9] | [16] | [12] | [13] | [14]

CC(C)Cc1ccc(C(C)C(=O)OCc2ccccn2)cc1 (configuration not stated)
inactive: [1] | [2] | [3] | [7] | [8] | [17] | [9] | [10] | [11] | [15] | [16] | [13]

CCN(CC)c1ccc2c(-c3ccccc3C(=O)O)c3ccc(=[N+](CC)CC)cc-3oc2c1
active: [1] 21.9 µM | [2] 24.5 µM | [3] 24.5 µM | [4] 24.5 µM | [6] 24.5 µM | [8] 24.5 µM | [17] 8.63 µM | [9] 10.9 µM | [16] 4.33 µM | [14] 34.4 µM
inactive: [11] | [13]
